Assay outcomes as filed in PubChem.
TSHR antag – Antagonists of the Thyroid Stimulating Hormone Receptor: HTS campaign; Thyrotropin receptor (Homo sapiens), P16473; TSHR-expressing cells, TSH-stimulated cAMP HTRF, 2 h; stronger effect = lower value; activity change, negative = inhibition, % at 11.5 µM; 0.2% of 330,000 active;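 active = activity change below a set negative limit, meaning inhibition stronger than a set level, cut at about -70% in these data; inconclusive = activity change between two set negative limits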; also: % is scaled to controls: 0 for no effect and ±100 for the full control effect
Target sequence (P16473 whole entry, looked up): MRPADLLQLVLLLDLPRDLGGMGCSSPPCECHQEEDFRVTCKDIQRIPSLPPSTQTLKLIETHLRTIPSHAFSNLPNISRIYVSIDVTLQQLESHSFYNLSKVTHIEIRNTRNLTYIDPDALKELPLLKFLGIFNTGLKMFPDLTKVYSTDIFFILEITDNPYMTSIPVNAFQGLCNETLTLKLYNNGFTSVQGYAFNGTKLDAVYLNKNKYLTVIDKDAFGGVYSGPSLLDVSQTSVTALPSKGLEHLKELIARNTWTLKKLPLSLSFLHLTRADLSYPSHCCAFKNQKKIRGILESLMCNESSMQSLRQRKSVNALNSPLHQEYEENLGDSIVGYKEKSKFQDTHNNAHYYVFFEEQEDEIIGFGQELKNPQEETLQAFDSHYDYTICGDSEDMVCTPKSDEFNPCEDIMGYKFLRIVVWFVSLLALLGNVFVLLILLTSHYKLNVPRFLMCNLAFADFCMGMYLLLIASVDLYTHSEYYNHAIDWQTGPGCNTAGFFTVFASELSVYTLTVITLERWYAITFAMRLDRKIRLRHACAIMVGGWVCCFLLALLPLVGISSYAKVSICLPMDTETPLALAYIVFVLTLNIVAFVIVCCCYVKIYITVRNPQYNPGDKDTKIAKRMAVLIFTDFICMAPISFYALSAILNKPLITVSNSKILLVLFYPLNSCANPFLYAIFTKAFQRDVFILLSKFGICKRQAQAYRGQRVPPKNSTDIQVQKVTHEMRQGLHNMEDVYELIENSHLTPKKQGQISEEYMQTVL
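Freshly harvested TSHR cells receive pin-tooled compound, then EC80 TSH at 4nM final. After 2 hours at 37 deg C, antibody in lysis buffer and cAMP-d2 are added; 30 minutes at ambient temperature precede the HTRF read.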
CCT chaperon mod – High-Throughput Screening for Modulators of Cytosolic Chaperonin Activity; 0.3% of 360,000 active; purified chaperonin ATPase assay, HTRF ADP detection, 30 min; AID 651819, 2012; activity change, % (no concentration beside the values), hits read low; in the data active = activity change below about -30%; also: % is scaled to controls: 0 for no effect and ±100 for the full control effect
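First, chaperonin was dispensed at 40 nM or 20 nM final depending on batch activity. Next, compounds were pinned at 76 uM and ATP added at 10 uM. After 30 min at 37 °C, ADP detection reagents ran 30 min at ambient temperature.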
gsp antagonist – qHTS for Antagonists of gsp, the Etiologic Mutation Responsible for Fibrous Dysplasia/McCune-Albright Syndrome: qHTS; gsp-mutant cells, cAMP HTRF, 30 min; 0.4% of 340,000 active; Potency, µM (doses to about 76.9 µM), inactives show top-dose activity change, negative = inhibition, most hits filed as inhibitors; calls by dose curve; cell line not stated here;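 also: intracellular cAMP measured with PDE inhibitor Ro 20-1724 present during compound exposure; potency is read from the fitted curve at half-maximal effect; % is scaled to controls: 0 for no effect and ±100 for the full control effect; nearly all actives have a fitted effect of over 65% in size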
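Cells in G418 medium, seeded 16-24 h, 37C; buffer exchange to DPBS + 1 mM CaCl2, 0.5 mM MgCl2, 0.05% BSA; cpds in DMSO + […] (300 uM stock), 30 min 37C; HTRF cAMP detection.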
uPA generation – qHTS for Inhibitors of Cell Surface uPA Generation; 0.31% of 330,000 active; cell surface uPA generation assay, qHTS; Potency, µM (highest dose often 38.3 µM), inactives show at the top dose activity change, negative = inhibition, most hits filed as inhibitors; AID 540303, 2011; active = well fitted inhibition curve with a large enough effect; inconclusive = small, poorly fitted or top-dose-only effect; inactive = no such curve, though single readings can be large or run the other way; tested in mouse RAW 264.7 cells; also: potency is read from the fitted curve at half-maximal effect; % is scaled to controls: 0 for no effect and ±100 for the full control effect; nearly all actives have a fitted effect of over 55% in size
MmCpn inh – Inhibitors of TCP-1 ring complex (TRiC) of Methanococcus maripaludis (MmCpn): qHTS | Chaperonin Mm-Cpn (Methanococcus maripaludis) | purified Mm-Cpn ATPase, ADP Transcreener TR-FRET | Potency, µM (top dose mostly 76.9 µM), without a hit: at the top dose activity, negative = inhibition, actives largely listed as inhibitors | 0.031% of 330,000 active; active = well fitted inhibition curve with a large enough effect; inconclusive = small, poorly fitted or top-dose-only effect; also: potency is read from the fitted curve at half-maximal effect; % is scaled to controls: 0 for no effect and ±100 for the full control effect; nearly all actives have a fitted effect of over 80% in size
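Purified archaeal Mm-CPN (25nM final) preincubated 10 min at 37degC with compound, then 10uM ATP for 30 min at 37degC; ADP measured by HTRF Transcreener TR-FRET; buffer 30 mM TRIS pH 7.4, 100mM KCl, 5mM MgCl2, 1mM DTT.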
gsp ag – qHTS for Agonist of gsp, the Etiologic Mutation Responsible for Fibrous Dysplasia/McCune-Albright Syndrome: qHTS | gsp mutant cells, cAMP HTRF, 30 min | Potency, µM (series often up to 76.9 µM), for inactives: top-dose activation (cAMP increase), actives largely listed as activators | 0.13% of 340,000 active | AID 624287, 2012; active = well fitted activation curve with a large enough effect; inconclusive = small, poorly fitted or top-dose-only effect, or another doubt; inactive = no such curve, though single readings can be large or run the other way; cell line not stated here;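 also: phosphodiesterase inhibitor Ro 20-1724 added with compounds to block cAMP breakdown; potency is read from the fitted curve at half-maximal effect; nearly all actives have a fitted effect of over 60% in size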
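Cells stably selected in G418 were plated at 2000/well, grown 16-24 hr, then given compounds in DMSO with the PDE inhibitor […] (300 uM solution added) for 30 min at 37C; cAMP was read by HTRF.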
* = called active by the depositor; ? = inconclusive; nt = not tested or not shown; [ ] = dose if it differs, or a comment. Sampled rows, rich in hits. Any-hit rate of the full collection: about 1.2%.

SMILES	TSHR antag	CCT chaperon mod	gsp antagonist	uPA generation	MmCpn inh	gsp ag
Cc1ccc(C2=NCCn3c2c2ccc([N+](=O)[O-])cc2[n+]3[O-])cc1	-1.4	-1.0	?	0.708µM*	-3.4%	16.7%
COc1ccc(S(=O)(=O)N(CCC(=O)O)Cc2ccccc2)cc1	1.9	-49.6*	-4.8%	5.8%	2.4%	-7.7%[15.4 µM]
O=C(Nc1ccc(C(O)(C(F)(F)F)C(F)(F)F)cc1)c1ccc(Cl)c([N+](=O)[O-])c1	-21.6	2.2	35.5µM*	-13.7%	0.6%	-38.8%
Cc1cc(NC(=O)CSc2nnc(-c3ccco3)n2C)no1	7.8	2.9	7.2%	-3.6%	-2.0%	15.9%
Cc1cccc(-n2c(SCC(=O)c3c(N)n(C4CC4)c(=O)[nH]c3=O)nnc2N2CCOCC2)c1	-8.5	-7.2	9.0%	?	1.0%	3.5%
Cc1cnc(C(=O)Nc2nnc(C(C)C)s2)cn1	-2.0	-0.4	0.5%	-2.6%	0.7%	0.3%
O=S(=O)(c1ccc2[nH]c3c(c2c1)CCCC3)N1CCCCC1	39.1	-73.0*	-6.8%	?	-0.5%	1.9%
Cn1cc(C(=O)C(=O)NCCc2ccccc2)c2ccccc21	16.0	-50.8*	15.6%	3.4%	2.5%	-22.0%
CC(=O)N1c2ccc(S(=O)(=O)N3CCC(C(=O)Nc4ccc(F)cc4)CC3)cc2CC1C (centres undefined)	-6.7	-0.6	10µM*	-4.8%	0.2%	7.8%
COc1cc(OC)c2c(-c3cccc(-c4ccc(CO)cc4)c3)cc(=O)oc2c1	-4.0	-0.7	2.7%	0.891µM*	-0.2%	nt
O=C1CCC(C(=O)N2CCCC(N3CCN(c4cccc(C(F)(F)F)c4)CC3)C2)=NN1 (centres undefined)	6.1	1.1	5.0%	-37.8%	-8.2%	4.47µM*
C[C@]12c3[nH]c4ccccc4c3CCN1C(=O)C(CC(=O)NCc1ccco1)C[C@@H]2C(=O)N1CCOCC1 (some centres undefined)	-13.2	0.5	7.4%	?	2.3%	nt
CC1=CC(C)(C)Nc2ccc(OC(=O)c3ccco3)cc21	-2.1	0.7	0.8%	18.6%	-8.8%	-22.6%
Cc1cc(C(=O)N2CCCC(N3CCN(c4cccc(C(F)(F)F)c4)CC3)C2)n[nH]1 (centres undefined)	2.4	-1.6	-1.6%	-2.8%	-1.6%	-0.7%
Cc1cccc(N2CCN(C(=O)c3nn(C)c4c3CS(=O)(=O)c3ccccc3-4)CC2C)c1 (centres undefined)	-10.1	-2.7	35.5µM*	-18.9%	-0.4%	8.7%
COc1cc(C2c3[nH]c4ccccc4c3C[C@@H]3C(=O)N(Cc4ccco4)CC(=O)N23)cc(OC)c1OC (some centres undefined)	-1.6	-3.2	-0.2%	-9.6%	-2.2%	0.0%[15.4 µM]
O=C(Nc1nc2c(s1)CCCC2)c1cc2n(n1)C(C(F)(F)F)CC(C1CC1)N2 (centres undefined)	-7.8	-0.7	-1.2%	5.7%	1.0%	34.6%
COc1ccccc1OCCn1nnc2ccccc21	-1.9	-55.1*	-5.6%	0.4%	1.4%	10.3%[15.4 µM]
CCN1/C(=C/c2ccc3cc(C)ccc3[n+]2C)Sc2ccc3sccc3c21	-8.8	0.8	?	10µM*	?	-7.8%
Cc1ccc(OCC(=O)Nc2ccc(N3CCN(C(=O)c4ccco4)CC3)cc2)cc1C	0.8	-2.2	44.7µM*	-7.4%	-2.8%	1.2%[15.4 µM]
Cc1ccc(-c2nn(CCC(=O)Nc3cccnc3)c(=O)c3ccccc23)cc1	-9.4	-64.6*	-21.2%	5.9%	0.6%	3.0%[15.4 µM]
CC(=O)c1ccc(Sc2ccccc2N)c([N+](=O)[O-])c1	-3.0	-1.7	-1.4%	15.6%	-5.7%	-21.4%
Cc1c(N/N=C(\C#N)C(=O)c2ccc(Cl)cc2)c(=O)n(-c2ccccc2)n1C	0.8	-0.5	-19.2%	-5.5%	-0.7%	19.6%
O=C(Nc1ccc(F)cc1)Nc1sccc1-c1nc2ccccc2s1	-3.1	-1.1	-9.6%	1.3%	?	25.3%[15.4 µM]
C=CCCC(=O)Nc1nc(C)c(-c2csc(Nc3ccccc3OC)n2)s1	-26.1	-0.5	1.4%	3.55µM*	?	18.3%
